# From PubChem BioAssay (EPA / NIEHS)
# Several values for one entry are separate records, joined by “and”; a condition that tells them apart may be missing. Identical values can stand only once. Results filed as inconclusive are left out. Activity calls are given as the source filed them. Rule for the calls: active = hit-call score of the fitted dose curve at least 0.9, where 1 is the maximum; inconclusive = response in the unintended direction; inactive = score below 0.9.
# Columns and labels:
# [1] = molecular target: human SRC Proto-Oncogene, Non-receptor Tyrosine Kinase (SRC), SRC (gene 6714) (UniProt P12931); assay: NVS_ENZ_hSRC: NovaScreen (NVS) Enzymatic Assay for human SRC Proto-Oncogene, Non-receptor Tyrosine Kinase (SRC) (AID 2283223)
# Method in brief: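 Cell-free kinase activity assay with fluorescent substrate, product separated by electrophoretic mobility shift, read 1 h after dosing. Duplicate single point at 25 uM, then concentration-response up to 50 uM; loss of signal versus DMSO.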
# [2] = molecular target: human Tyrosine Protein Kinase Receptor Tie-2 (Tie2), TEK (gene 7010) (UniProt Q02763); assay: NVS_ENZ_hTie2: NovaScreen (NVS) Enzymatic Assay for human Tyrosine Protein Kinase Receptor Tie-2 (Tie2) (AID 2283225)
# Method in brief: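 Recombinant human Tie2 kinase activity was read cell-free by fluorescence with electrophoretic mobility shift, 1 hour after dosing. The screen used 25 uM in duplicate, then concentration-response up to 50 uM. Signal loss was scored against DMSO.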
# [3] = molecular target: rabbit Imidazoline 2 Central (I2C), CKB (gene 100009085) (UniProt P00567); assay: NVS_ENZ_rabI2C: NovaScreen (NVS) Enzymatic Assay for rabbit Imidazoline 2 Central (I2C) (AID 2283228)
# Method in brief: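 Rabbit brain membranes, cell-free; readout by filter-based scintillation counting 1.5 hours after dosing, loss of signal vs DMSO. Initial duplicate test at 25 uM, then concentration-response with 50 uM top concentration.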
# [4] = molecular target: rat Adenylate Cyclase, Forskolin Stimulated, Adcy5 (gene 64532) (UniProt Q04400); assay: NVS_ENZ_rACFSKBinding: NovaScreen (NVS) Enzymatic Assay for rat Adenylate Cyclase, Forskolin Stimulated (AID 2283232)
# Method in brief: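 Rat forebrain membrane preparation, cell-free, read 1 h after dosing by filter-based scintillation counting. Primary screen in duplicate at 25 uM; actives (e.g. ≥30% inhibition) rerun in concentration-response up to 50 uM; fit versus DMSO.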
# [5] = molecular target: rat Constitutive Nitric Oxide Synthase (CNOS), Nos1 (gene 24598) (UniProt P29476); assay: NVS_ENZ_rCNOS: NovaScreen (NVS) Enzymatic Assay for rat Constitutive Nitric Oxide Synthase (CNOS) (AID 2283236)
# Method in brief: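 Enzyme activity in rat brain membrane preparation, read 1 h after dosing by filter-based radiometric scintillation counting. Primary screen in duplicate at 25 uM; actives (e.g., ≥30% inhibition) then run in concentration-response up to 50 uM.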
# [6] = molecular target: sheep Cyclooxygenase-1 (Cox1), PTGS1 (gene 443551) (UniProt P05979); assay: NVS_ENZ_oCOX1: NovaScreen (NVS) Enzymatic Assay for sheep Cyclooxygenase-1 (Cox1) (AID 2283239);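 note: actives reduce cyclooxygenase activity so potencies are for inhibitors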
# Method in brief: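 Tested in duplicate at 25 uM, then in concentration series if active, against seminal vesicle extract from sheep. Enzyme activity was measured colorimetrically at 0.66 hour and normalised to DMSO.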
# [7] = molecular target: bovine Dopamine Receptor (DR), Non-selective Binding, DRD1 (gene 281125) (UniProt Q95136); assay: NVS_GPCR_bDR_NonSelective: NovaScreen (NVS) G Protein-Coupled Receptor Assay for bovine Dopamine Receptor (DR), Non-selective Binding (AID 2283241)
# Method in brief: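 Bovine striatal membranes; radioligand displacement read by filtration and scintillation counting 1 h after dosing, loss of signal vs DMSO. Screened in duplicate at 25 uM, then concentration-response for hits.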
# [8] = molecular target: sheep Cyclooxygenase-2 (Cox2), PTGS2 (gene 443460) (UniProt P79208); assay: NVS_ENZ_oCOX2: NovaScreen (NVS) Enzymatic Assay for sheep Cyclooxygenase-2 (Cox2) (AID 2283231)
# Method in brief: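 Enzyme from ovine placenta, cell-free; colorimetric absorbance read 0.66 hour after dosing, loss of signal vs DMSO. Screened in duplicate at 25 uM, then concentration-response up to 50 uM.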
# [9] = molecular target: rat Monoamine Oxidase, MAO-B, Central (MAOBC), Maob (gene 25750) (UniProt P19643); assay: NVS_ENZ_rMAOBC: NovaScreen (NVS) Enzymatic Assay for rat Monoamine Oxidase, MAO-B, Central (MAOBC) (AID 2283238)
# Method in brief: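 MAO-B activity in rat brain tissue preparation, cell-free, measured radiometrically by scintillation counting 1.17 h after dosing. Screened in duplicate at 25 uM; actives then in concentration-response up to 50 uM. Loss of signal versus DMSO scored.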
# [10] = tested on: rat Monoamine Oxidase, MAO-A, Peripheral (MAOAP), gene 29253; assay: NVS_ENZ_rMAOAP: NovaScreen (NVS) Enzymatic Assay for rat Monoamine Oxidase, MAO-A, Peripheral (MAOAP) (AID 2283237)
# Method in brief: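 Rat liver mitochondrial membranes served as the MAO-A source, with enzyme activity measured by radiometric scintillation counting 1.17 hours after dosing. Loss of signal was fitted against DMSO; primary screen used 25 uM in duplicate, follow-up used concentration series.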
# [11] = tested on: bovine Angiotensin II Receptor Type 2 (AT2), gene 407157; assay: NVS_GPCR_bAT2: NovaScreen (NVS) G Protein-Coupled Receptor Assay for bovine Angiotensin II Receptor Type 2 (AT2) (AID 2283240)
# Method in brief: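 Radioligand displacement on bovine cerebellar membranes, 1 hour incubation, filter-based scintillation counting; loss of signal vs DMSO. Duplicate single-point screen at 25 uM, then concentration-response to 50 uM maximum.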
# [12] = molecular target: human Sirtuin 2 (SIRT2), SIRT2 (gene 22933) (UniProt Q8IXJ6); assay: NVS_ENZ_hSIRT2: NovaScreen (NVS) Enzymatic Assay for human Sirtuin 2 (SIRT2) (AID 2283217)
# Method in brief: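 Cell-free recombinant human SIRT2, fluorescent substrate with product separated by electrophoretic mobility shift, 1 hr. Screened in duplicate at 25 uM; hits rerun singly in concentration-response up to 50 uM, relative to DMSO.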
# [13] = molecular target: human Sirtuin 3 (SIRT3), SIRT3 (gene 23410) (UniProt Q9NTG7); assay: NVS_ENZ_hSIRT3: NovaScreen (NVS) Enzymatic Assay for human Sirtuin 3 (SIRT3) (AID 2283222)
# Method in brief: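 Cell-free enzyme assay with recombinant protein and fluorescent substrate, product separated by electrophoretic mobility shift; read 1 hour after dosing. Screened in duplicate at 25 uM, then singleton concentration-response up to 50 uM; loss of signal versus DMSO.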
# [14] = molecular target: human Tropomyosin Receptor Kinase A (TRKA), NTRK1 (gene 4914) (UniProt P04629); assay: NVS_ENZ_hTrkA: NovaScreen (NVS) Enzymatic Assay for human Tropomyosin Receptor Kinase A (TRKA) (AID 2283224)
# Method in brief: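 Recombinant human TrkA activity read after 1 h by fluorescence with electrophoretic mobility shift separating substrate and product. Primary screen in duplicate at 25 uM; actives were rerun in concentration-response up to 50 uM. Loss of signal versus DMSO.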
# [15] = molecular target: human Vascular Endothelial Growth Factor Receptor 1 (VEGFR1), FLT1 (gene 2321) (UniProt P17948); assay: NVS_ENZ_hVEGFR1: NovaScreen (NVS) Enzymatic Assay for human Vascular Endothelial Growth Factor Receptor 1 (VEGFR1) (AID 2283226)
# Method in brief: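 Cell-free assay of recombinant human VEGFR1 kinase with substrate, measured 1 h after dosing; fluorescence with electrophoretic mobility-shift separation of substrate and product, referenced to DMSO; primary screen at 25 uM in duplicate, actives then run in concentration series.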
# [16] = molecular target: human Vascular Endothelial Growth Factor Receptor 2 (VEGFR2), KDR (gene 3791) (UniProt P35968); assay: NVS_ENZ_hVEGFR2: NovaScreen (NVS) Enzymatic Assay for human Vascular Endothelial Growth Factor Receptor 2 (VEGFR2) (AID 2283230)
# Method in brief: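 Cell-free recombinant VEGFR2 kinase, fluorescent substrate with electrophoretic mobility-shift separation; read 1 h after dosing. Screened at 25 uM in duplicate, hits to concentration-response up to 50 uM; loss-of-signal versus DMSO.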
# [17] = molecular target: rat Catechol-O-Methyl Transferase (COMT), Comt (gene 24267) (UniProt P22734); assay: NVS_ENZ_rCOMT: NovaScreen (NVS) Enzymatic Assay for rat Catechol-O-Methyl Transferase (COMT) (AID 2283235)
# Method in brief: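 Cell-free enzyme activity with protein extracted from rat dorsal striatum, measured by HPLC with absorbance detection. Compounds screened at 25 uM in duplicate; actives then run in concentration-response up to 50 uM, loss of signal versus DMSO.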
# [18] = molecular target: human Vascular Endothelial Growth Factor Receptor 3 (VEGFR3), FLT4 (gene 2324) (UniProt P35916); assay: NVS_ENZ_hVEGFR3: NovaScreen (NVS) Enzymatic Assay for human Vascular Endothelial Growth Factor Receptor 3 (VEGFR3) (AID 2283229)
# Method in brief: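 Cell-free recombinant VEGFR3 kinase reaction with fluorescent substrate, read 1 h after dosing by electrophoretic mobility shift separation of substrate and product. Single-concentration duplicate screen at 25 uM, then concentration-response up to 50 uM; loss of activity versus DMSO.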
# Sequence of human Tyrosine Protein Kinase Receptor Tie-2 (Tie2), TEK (gene 7010) (Q02763 whole entry, looked up): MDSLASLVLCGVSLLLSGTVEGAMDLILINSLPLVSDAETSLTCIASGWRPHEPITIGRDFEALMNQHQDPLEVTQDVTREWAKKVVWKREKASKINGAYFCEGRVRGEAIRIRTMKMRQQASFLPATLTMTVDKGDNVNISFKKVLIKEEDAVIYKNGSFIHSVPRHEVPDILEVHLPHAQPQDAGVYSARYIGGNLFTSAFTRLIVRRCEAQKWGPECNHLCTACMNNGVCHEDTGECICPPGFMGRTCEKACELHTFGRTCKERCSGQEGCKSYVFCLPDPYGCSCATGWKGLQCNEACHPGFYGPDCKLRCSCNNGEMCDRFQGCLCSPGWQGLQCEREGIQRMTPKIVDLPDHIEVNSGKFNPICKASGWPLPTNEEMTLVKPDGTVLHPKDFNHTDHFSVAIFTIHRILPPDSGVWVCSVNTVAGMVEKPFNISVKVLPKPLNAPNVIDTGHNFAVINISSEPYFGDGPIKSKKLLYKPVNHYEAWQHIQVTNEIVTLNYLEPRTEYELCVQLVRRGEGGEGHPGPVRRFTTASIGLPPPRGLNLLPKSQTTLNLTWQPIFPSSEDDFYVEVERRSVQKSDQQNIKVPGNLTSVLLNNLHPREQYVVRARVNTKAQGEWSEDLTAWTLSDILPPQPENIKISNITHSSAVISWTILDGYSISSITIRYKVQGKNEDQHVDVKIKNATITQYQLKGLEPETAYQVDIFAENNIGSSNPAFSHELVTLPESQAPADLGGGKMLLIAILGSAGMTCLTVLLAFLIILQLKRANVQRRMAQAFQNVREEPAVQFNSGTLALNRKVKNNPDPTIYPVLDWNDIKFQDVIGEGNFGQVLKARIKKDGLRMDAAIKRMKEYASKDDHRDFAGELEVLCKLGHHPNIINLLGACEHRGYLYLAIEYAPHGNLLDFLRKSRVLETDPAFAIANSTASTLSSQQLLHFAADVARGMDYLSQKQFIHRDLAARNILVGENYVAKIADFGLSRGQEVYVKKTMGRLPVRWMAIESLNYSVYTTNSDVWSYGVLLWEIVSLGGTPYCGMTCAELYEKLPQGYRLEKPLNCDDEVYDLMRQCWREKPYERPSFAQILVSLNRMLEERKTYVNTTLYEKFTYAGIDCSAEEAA
# Sequence of rat Constitutive Nitric Oxide Synthase (CNOS), Nos1 (gene 24598) (P29476 whole entry, looked up): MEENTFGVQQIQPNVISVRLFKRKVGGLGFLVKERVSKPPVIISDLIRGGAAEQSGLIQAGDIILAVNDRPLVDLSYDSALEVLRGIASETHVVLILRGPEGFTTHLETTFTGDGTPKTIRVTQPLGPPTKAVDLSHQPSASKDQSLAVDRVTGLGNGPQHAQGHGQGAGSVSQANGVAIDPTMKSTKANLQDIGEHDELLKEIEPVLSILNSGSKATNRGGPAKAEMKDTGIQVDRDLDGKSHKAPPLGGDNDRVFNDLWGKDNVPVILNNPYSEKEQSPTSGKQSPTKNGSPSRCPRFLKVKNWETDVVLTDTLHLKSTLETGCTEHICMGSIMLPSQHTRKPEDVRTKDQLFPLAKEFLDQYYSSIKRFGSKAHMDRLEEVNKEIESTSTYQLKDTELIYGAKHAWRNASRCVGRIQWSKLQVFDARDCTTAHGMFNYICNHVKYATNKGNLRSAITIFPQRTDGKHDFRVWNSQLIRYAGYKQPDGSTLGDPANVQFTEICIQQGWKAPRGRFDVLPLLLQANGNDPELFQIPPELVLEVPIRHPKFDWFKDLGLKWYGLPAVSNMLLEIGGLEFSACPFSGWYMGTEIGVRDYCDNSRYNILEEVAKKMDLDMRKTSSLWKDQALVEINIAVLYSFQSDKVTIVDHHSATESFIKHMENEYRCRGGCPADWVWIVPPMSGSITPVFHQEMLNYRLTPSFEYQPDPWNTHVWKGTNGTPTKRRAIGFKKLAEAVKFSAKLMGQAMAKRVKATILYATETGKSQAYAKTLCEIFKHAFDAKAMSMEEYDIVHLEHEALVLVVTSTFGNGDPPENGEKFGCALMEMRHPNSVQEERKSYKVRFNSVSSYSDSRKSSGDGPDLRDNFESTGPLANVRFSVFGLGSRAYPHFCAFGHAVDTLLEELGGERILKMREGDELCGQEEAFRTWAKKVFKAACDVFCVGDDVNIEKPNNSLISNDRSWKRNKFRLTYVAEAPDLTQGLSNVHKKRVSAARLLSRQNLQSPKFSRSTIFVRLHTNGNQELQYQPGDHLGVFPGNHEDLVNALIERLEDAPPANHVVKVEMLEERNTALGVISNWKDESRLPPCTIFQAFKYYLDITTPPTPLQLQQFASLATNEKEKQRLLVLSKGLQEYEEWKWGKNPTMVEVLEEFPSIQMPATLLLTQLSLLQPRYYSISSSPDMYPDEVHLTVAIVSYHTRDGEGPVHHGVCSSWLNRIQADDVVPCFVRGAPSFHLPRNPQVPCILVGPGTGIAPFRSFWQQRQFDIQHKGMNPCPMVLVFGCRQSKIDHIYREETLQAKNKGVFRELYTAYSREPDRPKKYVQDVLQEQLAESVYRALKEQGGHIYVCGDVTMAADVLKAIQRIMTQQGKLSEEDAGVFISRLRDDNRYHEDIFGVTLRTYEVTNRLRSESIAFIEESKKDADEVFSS
# Sequence of human Tropomyosin Receptor Kinase A (TRKA), NTRK1 (gene 4914) (P04629 whole entry, looked up): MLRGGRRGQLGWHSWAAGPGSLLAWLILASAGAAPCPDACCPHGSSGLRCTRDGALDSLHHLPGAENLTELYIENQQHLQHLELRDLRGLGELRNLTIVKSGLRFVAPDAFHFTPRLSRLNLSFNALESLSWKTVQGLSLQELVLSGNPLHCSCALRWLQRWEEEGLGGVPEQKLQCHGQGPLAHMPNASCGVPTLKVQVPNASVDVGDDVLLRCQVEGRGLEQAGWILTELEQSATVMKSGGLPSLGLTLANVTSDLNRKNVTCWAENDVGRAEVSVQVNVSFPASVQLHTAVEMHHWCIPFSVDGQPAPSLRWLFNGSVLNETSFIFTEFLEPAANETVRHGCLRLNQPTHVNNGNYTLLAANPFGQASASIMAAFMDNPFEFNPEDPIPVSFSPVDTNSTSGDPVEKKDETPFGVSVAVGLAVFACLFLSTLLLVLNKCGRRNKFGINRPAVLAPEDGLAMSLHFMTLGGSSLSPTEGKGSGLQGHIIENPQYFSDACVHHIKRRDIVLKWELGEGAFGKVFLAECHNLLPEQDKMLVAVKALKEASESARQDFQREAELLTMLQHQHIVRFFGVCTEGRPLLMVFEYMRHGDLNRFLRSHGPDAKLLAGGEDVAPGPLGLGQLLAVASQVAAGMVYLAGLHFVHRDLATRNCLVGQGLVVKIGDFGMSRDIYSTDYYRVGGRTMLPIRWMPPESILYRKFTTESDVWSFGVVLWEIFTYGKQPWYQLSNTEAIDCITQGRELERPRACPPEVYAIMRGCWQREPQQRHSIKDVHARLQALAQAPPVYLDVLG
# Sequence of sheep Cyclooxygenase-1 (Cox1), PTGS1 (gene 443551) (P05979 whole entry, looked up): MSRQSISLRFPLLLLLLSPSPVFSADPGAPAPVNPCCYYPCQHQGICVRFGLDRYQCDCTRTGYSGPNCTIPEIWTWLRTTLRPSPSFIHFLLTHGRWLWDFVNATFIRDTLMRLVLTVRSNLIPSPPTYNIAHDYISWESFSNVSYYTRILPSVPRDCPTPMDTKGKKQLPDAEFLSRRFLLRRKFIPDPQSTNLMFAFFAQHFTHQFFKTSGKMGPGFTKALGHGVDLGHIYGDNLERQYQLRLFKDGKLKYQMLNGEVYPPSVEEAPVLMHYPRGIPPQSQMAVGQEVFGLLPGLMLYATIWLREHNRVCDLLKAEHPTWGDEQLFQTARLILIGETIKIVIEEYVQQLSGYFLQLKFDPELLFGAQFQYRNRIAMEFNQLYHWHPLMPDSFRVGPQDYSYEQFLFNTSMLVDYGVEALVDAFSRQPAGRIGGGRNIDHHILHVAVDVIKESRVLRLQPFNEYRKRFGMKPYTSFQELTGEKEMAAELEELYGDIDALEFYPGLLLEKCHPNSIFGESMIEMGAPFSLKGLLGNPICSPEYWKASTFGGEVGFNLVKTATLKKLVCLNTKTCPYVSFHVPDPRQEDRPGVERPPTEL
# Sequence of rat Monoamine Oxidase, MAO-B, Central (MAOBC), Maob (gene 25750) (P19643 whole entry, looked up): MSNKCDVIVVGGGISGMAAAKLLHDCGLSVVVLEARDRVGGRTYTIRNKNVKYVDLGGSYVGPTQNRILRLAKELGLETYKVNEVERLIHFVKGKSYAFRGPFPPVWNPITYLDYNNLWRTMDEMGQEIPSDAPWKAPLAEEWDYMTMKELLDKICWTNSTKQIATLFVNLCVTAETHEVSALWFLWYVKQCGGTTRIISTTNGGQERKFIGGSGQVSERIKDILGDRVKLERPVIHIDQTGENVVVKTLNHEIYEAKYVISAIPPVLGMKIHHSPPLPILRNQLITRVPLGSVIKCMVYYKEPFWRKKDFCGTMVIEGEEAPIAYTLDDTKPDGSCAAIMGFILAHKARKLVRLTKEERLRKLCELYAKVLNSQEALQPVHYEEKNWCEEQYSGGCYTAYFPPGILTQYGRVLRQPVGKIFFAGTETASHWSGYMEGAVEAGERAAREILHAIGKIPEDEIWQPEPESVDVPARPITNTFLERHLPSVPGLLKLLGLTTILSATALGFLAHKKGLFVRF
# Sequence of human Sirtuin 2 (SIRT2), SIRT2 (gene 22933) (Q8IXJ6 whole entry, looked up): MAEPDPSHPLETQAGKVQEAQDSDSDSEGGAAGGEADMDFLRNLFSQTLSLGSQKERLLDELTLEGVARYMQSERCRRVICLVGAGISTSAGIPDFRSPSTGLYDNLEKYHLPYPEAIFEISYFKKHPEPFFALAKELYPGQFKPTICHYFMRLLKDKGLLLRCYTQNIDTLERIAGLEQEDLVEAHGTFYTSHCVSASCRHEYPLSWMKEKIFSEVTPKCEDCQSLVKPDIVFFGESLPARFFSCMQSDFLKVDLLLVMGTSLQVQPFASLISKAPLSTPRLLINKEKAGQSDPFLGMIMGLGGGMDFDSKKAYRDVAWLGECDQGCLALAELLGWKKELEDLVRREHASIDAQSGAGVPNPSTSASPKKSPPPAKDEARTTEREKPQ
structure (smiles),measurement,setting,value
CNC(=S)S,outcome,[1],inactive
same,outcome,[2],inactive
same,outcome,[3],inactive
same,outcome,[4],inactive
CC(C)Oc1cc(-n2nc(C(C)(C)C)oc2=O)c(Cl)cc1Cl,outcome,[4],inactive
CCCCC(CC)COC(=O)c1ccccc1C(=O)OCC(CC)CCCC (stereo unspecified),outcome,[5],inactive
CCCCOC(=O)c1ccccc1C(=O)OCCCC,outcome,[2],inactive
same,outcome,[5],inactive
same,outcome,[6],inactive
same,outcome,[7],inactive
CON(C)C(=O)Nc1ccc(Cl)c(Cl)c1,outcome,[8],inactive
same,AC50,[9],16.1 µM (active) [middle of 4 runs]
same,outcome,[6],inactive
C#CCOS(=O)OC1CCCCC1Oc1ccc(C(C)(C)C)cc1 (stereo unspecified),AC50,[9],13.3 µM (active)
Cc1ccc(-c2c(Cl)nc(C#N)n2S(=O)(=O)N(C)C)cc1,outcome,[2],inactive
same,AC50,[10],3.36 µM (active)
same,outcome,[11],inactive
COc1ccc(C(c2ccc(OC)cc2)C(Cl)(Cl)Cl)cc1,AC50,[9],25 µM (active)
Oc1ccccc1-c1ccccc1,AC50,[6],8.97 µM (active)
Fc1ccc(Oc2ccnc3cc(Cl)cc(Cl)c23)cc1,outcome,[12],inactive
CCCN(CCC)c1c([N+](=O)[O-])cc(S(N)(=O)=O)cc1[N+](=O)[O-],outcome,[13],inactive
same,outcome,[14],inactive
same,outcome,[2],inactive
same,outcome,[15],inactive
same,outcome,[8],inactive
same,outcome,[4],inactive
same,outcome,[5],inactive
CC1=C(C(=O)Nc2ccccc2)SCCO1,outcome,[10],inactive
O=C(Nc1ccccc1)Nc1ccnc(Cl)c1,outcome,[3],inactive
same,outcome,[9],inactive
CCCCNC(=O)n1c(NC(=O)OC)nc2ccccc21,AC50,[3],14.2 µM (active)
same,outcome,[4],inactive
CO/C=C(/C(=O)OC)c1ccccc1Oc1cc(Oc2ccccc2C#N)ncn1,outcome,[12],inactive
same,outcome,[13],inactive
same,outcome,[14],inactive
same,outcome,[16],inactive
same,outcome,[6],inactive
COC(=O)N(OC)c1ccccc1COc1ccn(-c2ccc(Cl)cc2)n1,outcome,[17],inactive
CCNc1nc(Cl)nc(NC(C)C)n1,outcome,[18],inactive
same,AC50,[8],7.07 µM (active) and 12.4 µM (active)
CCOP(=S)(OCC)SCn1c(=O)oc2cc(Cl)ccc21,outcome,[5],inactive
